Assay results: PubChem BioAssay AID1053144 (Broad Institute, 2014)
In all, about 3,400 compounds went through this assay and about 160 (4.7%) were called active.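 The calls were made as follows: active = fitted curve reaches 30% activation at a concentration no higher than the top valid tested dose, luminescence rising; inconclusive = no clear call, values can overlap the other calls; inactive = signal moving opposite to the expected increase, plus the rest.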 Not all results are given here. Entries with a potency or affinity are not part of this list.

Assay: TCF/LEF reporter activation in neural progenitors – cell-based, iPS-derived NPC, luciferase, Wnt3a, cherry-pick, dose response (AID 1053144);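 also: Wnt3a stimulus is conditioned medium from Wnt3a-transfected mouse L cells at 5% in well; 0% = neutral control wells and 100% = CHIR-99021 positive control wells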
Conditions: Wnt3a EC25, 24 h; series mostly up to 26 µM; activation: at the top concentration

activation, inactive:
O=C(NCCc1cccs1)c1ccc(Cl)c(Cl)c1 10.3%
COc1ccccc1C1CC(c2cccs2)=Nc2ccccc2S1 (stereo not given) -0.562%
COc1ccc2oc(C(=O)Nc3ccc(C)cn3)c(C)c2c1 4.94%
COc1ccc(/C=N/Nc2nc3ccccc3o2)cc1O -6.25%
COc1cc(/C=N/Nc2ccccn2)ccc1O 15.7%
Nc1[nH]n(-c2ccccc2)c(=O)c1N=Nc1ccccc1[N+](=O)[O-] 14.7%
COCCNC(=O)c1ccc2c(Cl)c3c(nc2c1)CCC3 11.6%
CCOC(=O)c1c(C)[nH]c(C(=O)OCc2ccccc2)c1C 11.5%
CCOC(=O)c1c(C)[nH]c(C(=O)OCC(=O)c2ccccc2)c1C 14.7%
CCOC(=O)N1CCC(N2CCCC(C(=O)c3cc(F)ccc3OC)C2)CC1 (stereo not given) -0.943%
COc1ccc(N2CCN(c3ccc(NC(=O)/C=C\C(=O)O)cc3)CC2)cc1 0.048%
Cc1ccc(-c2nn(-c3ccccc3)cc2C=O)o1 9.4%
O=C(NCc1cccnc1)C(=O)Nc1nc2ccccc2s1 7.41%
OCC1(CCOc2ccccc2)CCN(Cc2ccccc2C(F)(F)F)CC1 -1.43%
Nc1ccc2nc(NC(=O)C3CCCCC3)sc2c1 13.5%
Cc1cc(/C=N/NC(=O)c2ccccc2F)c(C)n1-c1ccccc1 5.67%
COc1ccc(N2C(=O)c3ccccc3C2O)cc1 (stereo not given) 7.59%
COc1ccc(CN2C(=O)c3cccc4cccc(c34)C2=O)cc1 -0.645%
O=C(c1cc2cc(F)ccc2[nH]1)N1CCc2ccccc21 10.3%
Cc1ccc(-c2nc3ccsc3c(=O)o2)cc1 8%
Cc1ccnc2ccc(-c3nc4ccccc4o3)cc12 12.7%
COc1ccc(C2CC(=O)N(C)c3ccccc3S2)cc1OC (stereo not given) 17.8%
Clc1cccc(-c2ccc3ncnc(NCc4cccs4)c3c2)c1 8.6%
O=c1cc(-c2ccc3c(c2)OCCO3)oc2ccc(Cl)cc12 5.72%
O=c1cc(-c2ccccc2)oc2ccc(Cl)cc12 8.75%
C/C(=N/NC(=O)c1ccco1)c1ccc(NC(=O)c2ccc(F)cc2)cc1 3.65%
Cc1ccccc1-c1nnc(-c2cccc3ccccc23)o1 7.55%
Cc1cccc(-c2nnc(-c3cccc4ccccc34)o2)c1 6.2%
Nc1ccc(-c2nnc(-c3ccc(N)cc3)o2)cc1 9.86%
Cc1ccc(NC(=O)N2CCC(c3ccccc3)C2)cc1C (stereo not given) 18%
O=C(Cc1nc2ccccc2[nH]c1=O)c1ccccc1 7.66%
CCc1cc(C(=O)Cc2nc3ccccc3[nH]2)c(O)cc1O 5.81%
CCc1ccc(C(=O)COC(=O)c2ccccc2OC)cc1 15.9%
COc1ccc(-c2nnc(SCC(C)C)o2)cc1 5.72%
COc1ccc(-c2nnc(SCC(=O)Nc3cccc(Cl)c3)o2)cc1 5.55%
Cc1onc(C(=O)Nc2sc3c(c2C#N)CCCC3)c1[N+](=O)[O-] 3.37%
Cc1cc(NC(=O)c2cccc(F)c2)ncc1NC(=O)c1ccco1 5.89%
Cc1ccc(N/C=C/C(=O)c2ccco2)c(O)c1 12.8%
O=C(/C=C/C=C/c1ccccc1)c1ccco1 19.1%
Cc1ccnc(NC(=O)c2cc3cc(F)ccc3s2)c1 5.25%
CC(C)NC(=O)c1cc(-c2cccs2)on1 21.6%
Cc1ccc(NC(=O)c2cc(-c3cccs3)on2)cc1C 9.24%
CCc1cc(CNC(=O)CCc2nnc(CCCc3ccccc3)o2)on1 12%
O=C(NC(=O)c1ccc(F)cc1F)Nc1ccc(Cl)cc1 17.1%
Nc1ccc(O)c2c(=O)cc(-c3ccccc3Cl)oc12 7.45%
CCCOc1ccc(-c2csc3nc[nH]c(=O)c23)cc1 4.45%
COc1ccc2[nH]c(-c3ccccc3)cc2c1 6.06%
COc1ccc2cc(CCNC(=O)c3cccs3)c(=O)[nH]c2c1 9.16%
Cc1ccc(CONC(=O)c2ccc(C)cc2)cc1 8.43%
COc1ccc(N=Nc2ccc(N)nc2N)cc1 12.9%
Nc1ccc(N=Nc2ccccc2)c(N)n1 12.5%
CCOC(=O)C1(Cc2ccccc2)CCCN(C(=O)COc2ccccc2OC)C1 (stereo not given) 9.49%
Cn1c(SCc2ccccc2F)nnc1-c1ccccn1 13.6%
Cn1c(SCC(=O)c2ccccc2)nnc1-c1ccccn1 11.4%
Cc1ccc(NC(=O)C(=O)NCCCN2CCCC2=O)cc1 6.01%
COc1ccc2oc(=O)c(-c3nc4ccccc4o3)cc2c1 16.9%
COc1cccc2cc(-c3nc4ccccc4o3)c(=O)oc12 6.12%
N/C(=N\OC(=O)c1cccs1)c1ccc(Cl)cc1 10.6%
O=C(Nc1ccccc1)Nc1nnc(-c2ccccc2)s1 8.64%
COc1ccc(C(C(=O)NC2CCCC2)n2c(C3CCN(C(C)=O)CC3)nc3ccccc32)cc1 (stereo not given) 16.6%
c1ccc2c(c1)Cc1cc3ccccc3nc1-2 15.7%
O=C(O)c1ccc2c(c1)C(=O)N(c1ccc(C(=O)OCC(=O)c3ccccc3)cc1)C2=O 7.5%
O=C(/C=C/c1ccc(N2CCOCC2)cc1)c1ccccc1 5.79%
CCC(C)C(=O)Nc1nc2ccc(OC)cc2s1 (stereo not given) 11.1%
CC(=O)Nc1nonc1NC(=O)c1ccc(C(C)(C)C)cc1 6.59%
CCCCn1c(CN2CCN(C(=O)OCC)CC2)nc2c1c(=O)n(C)c(=O)n2C 1.14%
Fc1ccccc1-c1nc(-c2ccccc2)no1 4.1%
Cc1ccc(-c2noc(-c3ccccc3F)n2)cc1 7.61%
Cc1ccc(OCc2cc(C(=O)NCC(C)(C)N3CCOCC3)no2)cc1C 13.3%
NC(=O)CSc1nnc(NC(=O)c2ccc3ccccc3c2)s1 8.39%
CC1CCN(C(=O)CSc2nc3ccccc3s2)CC1 7.04%
CC1CCC2(CC1)NC(=O)N(CC(=O)Nc1sc3c(c1C(N)=O)CCC3)C2=O (stereo not given) 5.23%
NC(=O)c1c(NC(=O)c2ccccc2)sc2c1CCC2 9.7%
CN1CCN(c2ccc(NC(=O)c3ccc(-c4ccccc4F)o3)cc2)CC1 13.4%
CCn1c(SCC(=O)c2ccccc2)nnc1-c1cnccn1 9.13%
Cn1c(SCC(=O)c2ccccc2)nnc1-c1ccc(O)cc1 13%
O=C(Nc1nnc(C2CCCCC2)s1)c1cccs1 4.29%
Cc1ccnc(N/C=C/C(=O)c2ccc(Br)cc2)c1 3.27%
Cc1nc2ccc(-c3nc4cc(N)ccc4o3)cc2[nH]1 3.55%
Nc1ccc(-c2nc3ccc([N+](=O)[O-])cc3[nH]2)cc1 18.3%
CCCOc1ccc(C(=O)Nc2ccc3c(c2)OCO3)cc1 13.3%
CC1CCC(NC(=O)c2cccn2C)CC1 (stereo not given) 2.89%
C=C(C)CNC(=O)CCc1nnc(Cc2cccc(C(F)(F)F)c2)o1 17%
O=C(COc1ccc2c(c1)OCO2)Nc1ccccc1F 8.94%
O=C(NCC(c1ccco1)N1CCCC1)c1cc(=O)[nH]c2ccccc12 (stereo not given) 0.695%
O=C(O)c1ccccc1SCc1cn2cc(Cl)ccc2n1 9.86%
CCOC(=O)/C(=C/c1ccc(OC(=O)c2ccncc2)cc1)C(C)=O 2.42%
CN1CCSc2ccc(C(=O)Nc3ccc(Cl)cc3)cc21 12.8%
COc1ccc(NC(=O)c2ccc3c(c2)N(C)CCS3)cc1 8.32%
Cc1ccc2c(c1)c1c(n2C)-c2[nH]ncc2CC1 8.88%
COC(=O)c1nn(-c2ccc(C)cc2)c2nnc(Cc3ccccc3)c(=O)n12 1.09%
O=C(Nc1ccc(Cl)cc1)c1ccco1 6.38%
COC(=O)c1ccc(NC(=O)c2ccco2)cc1 24.7%
COc1ncccc1-c1nnn(-c2ccccc2)n1 8.3%
CC(=O)NC(CC(=O)NNC(=O)COc1c(C)cccc1C)c1ccccc1 (stereo not given) -0.753%
Cc1cc(NC(=O)c2ccccc2)ncc1NC(=O)c1ccco1 6.34%
CSc1nccc(N/N=C/c2ccccc2)n1 9.49%
O=C(c1cc(-c2ccccc2)on1)N1CCCCCC1 13.4%
COc1ccc(C(=O)c2c[nH]c(C(=O)NCCCn3ccnc3)c2)cc1 2.91%
O=C(NCc1cccs1)c1cc(-c2ccc(O)cc2)on1 9.8%
O=C(NC1CCCC1)c1cc(-c2ccc(Cl)cc2)on1 13.5%
O=c1c2ccccc2oc2ccc(NCCCn3ccnc3)cc12 0.761%
O=C(NC1CCCCC1)c1cc(-c2cccs2)on1 6.56%
CC(C)(C)c1cccc(N/C(=C\C(=O)c2ccccc2)c2ccccc2)c1 -2.87%
CC(=O)c1ccc(OCc2ccccc2)c(C)c1O 6.75%
O=C(Nc1nnc(-c2ccco2)s1)C1CC1 4.36%
COc1cccc(N=c2oc3ccccc3cc2-c2nc3ccccc3[nH]2)c1 -4.17%
O=C(Nc1ccc(Br)cn1)c1ccc(Cl)s1 2.47%
Cc1cc(C(=O)Nc2ccc(Br)cn2)sc1C 8.02%
CC(=O)c1cc(F)ccc1OCC(=O)Nc1ccc2c(c1)OCO2 8%
O=S(=O)(c1cccs1)N1CCCc2cccc(O)c21 8.4%
COc1cccc(OCc2cc(C(=O)N3CCN(c4ccccc4OC)CC3)no2)c1 6.95%
O=C(O)COn1c(-c2ccccc2)nc2ccc([N+](=O)[O-])cc21 8.93%
Cc1ccnc(SCc2cc(=O)c(OC(=O)c3ccc(Br)o3)co2)n1 7.99%
COc1ccc(/C=C/C(=O)c2cc3c(cc2N)OCO3)cc1 6.99%
O=C(/C=C/c1ccccc1)NC(=O)c1ccccc1O 5.83%
O=C(/C=C/c1cc2ccccc2o1)c1ccccc1O 9.57%
O=C(/C=C/c1ccc2c(c1)OCO2)c1ccc[nH]1 6.1%
O=C(N/N=C/c1ccc(N2CCOCC2)cc1)c1cccs1 8.99%
CCc1sc(C(=O)N2CCc3ccccc32)cc1C 3.85%
CC(C)[C@H](NC(=O)OCc1ccccc1)C(=O)OCC(=O)c1ccccc1 4.59%
COc1cc(/C=C/C(=O)N2C(=O)c3cccc(N)c3C2=O)cc(OC)c1OC -6.94%
COc1cc2ccccc2cc1C(=O)Nc1ccc(O)cc1 8.68%
Cc1cnc(C(=O)Nc2ccc(C(C)C)cc2)cn1 12.2%
Cc1ccc(NC(=O)c2ccccc2NC(=O)Cc2ccccc2)cc1 7.38%
COc1ccc(NC(=O)c2cc3ccccc3cc2O)cc1 12.5%
Cc1cc(C)n(-c2nnc3c4ccccc4n(C)c3n2)n1 16.2%
O=C(Nc1ccc2c(c1)OCO2)c1ccc(CO)cc1 6.96%
CCOC(=O)CSc1nc2ccccc2c(=O)n1NC(=O)c1ccccc1 15%
c1cncc(CSc2ccc(-c3ccc4c(c3)OCO4)nn2)c1 7.68%
